Test [1] is described as follows: circadian clock period modulators, cell-based, LOPAC library, luminescence reporter (AID 2774; call rule not given here;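 note: values are relative to mean of DMSO wells on each plate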). To be noted: circadian reporter cells, at 7 µM, actives lie on both sides.
The subject of test [2] is Hepatitis C virus NS3 helicase. The test is described as follows: HCV NS3 helicase inhibitors, primary screen, biochemical, fluorescence polarization, LOPAC1280 library (AID 687035; in the data active = inhibition above about 37%). To be noted: Purified HCV NS3 helicase, Cy5-dT15 ssDNA binding fluorescence polarization; stronger effect = higher value; concentration not given here. A general note: In fluorescence polarisation assays a small probe gives low polarisation when free and higher when bound to something large.

In test [3] the target is 6-phosphogluconate dehydrogenase, decarboxylating (Homo sapiens) (UniProt P52209). The test is described as follows: 6PGD enzyme inhibitors, primary screen, biochemical, human, recombinant enzyme, NADPH absorbance (AID 1159550;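 active = at least 20% inhibition of 6-phosphogluconate dehydrogenase activity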). To be noted: recombinant 6PGD, NADPH absorbance 341 nm; at 10 µM; stronger effect = higher value.
Test [4] can be described thus: differential killing of epithelial or mesenchymal cells, primary screen, imaging, PC-3E GFP, TEM4-18 mCherry, co-culture (AID 1345086).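 For all read-outs here: cells exposed to compound for 72 h before imaging.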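 For red/green cell ratio (normalised): normalised mesenchymal count divided by normalised epithelial count so high means epithelial killing.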 To be noted: imaging cell counts, at 1 µM; for red/green cell ratio (normalised): actives lie on both sides, counts scaled to control wells, 1 = unselective.
A short description of test [5]: sensitizers of A549 cells to miR-34 induction, primary screen, imaging, A549 dox-inducible miR-34, nuclei and caspase counts (AID 1347080;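 active = compounds whose cell count with miR-34 switched on is under 0.7 times the count with it off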). To be noted: A549 miR-34 inducible, Hoechst nuclei count, 48 h.
A short description of test [6]: phospholipid biosynthesis inhibitors in animal cells, primary screen, cell-based, LOPAC library, screen 4 (AID 1347384; call rule not given here). To be noted: phospholipid biosynthesis inhibition screen, at 10 µM.
Test [7] addresses Mitogen-activated protein kinase 7 (Homo sapiens) (UniProt Q13164). The experiment in a line: ERK5 transactivation activators in reporter cells, primary screen, cell-based, HTS (AID 1508626;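 active = luciferase signal above three times the same-plate solvent-only control wells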;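 note: luciferase driven by Gal4-ERK5 fusion binding five Gal4 sites before minimal TATA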). To be noted: HeLa Gal4-ERK5 transactivation, 18 h, at 5 µM, stronger effect = higher value.
Test [8] is described as follows: viability rescue of complex I mutant cybrids, primary screen, cell-based, galactose medium, ATP luminescence (AID 1645843;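 active = z-score of at least 1.8 in each of two replicates, scored against plate mean and spread of sample wells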;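 note: positive z means more ATP and so rescue of galactose-driven cybrid death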). The conditions noted are these: complex I mutant cybrid cells, 72 h, stronger effect = higher value.
Test [9] can be described thus: polyglutamine-triggered caspase-3 activation inhibitors, cell-based (AID 1583). The conditions noted are these: polyglutamine-induced caspase-3 activation, cell assay; stronger effect = higher value;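 tested at 10 µM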.
Test [10] is described as follows: suppressors of polyQ aggregation in yeast, 75Q-TubU reporter (AID 1593). The conditions noted are these: Yeast 75Q polyglutamine aggregation reporter.
A short description of test [11]: rescue of polyQ-huntingtin neuronal dysfunction in worms, whole organism, C. elegans mechanosensory neurons, N-terminal huntingtin (AID 1599). To be noted: touch response, stronger effect = higher value.
Test [12] is described as follows: inhibitors of mitochondrial cytochrome c release, biochemical, purified mitochondria (AID 1603).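 Note: mouse liver mitochondria challenged with calcium chloride; signal normalized to the plate average as 100%.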 The conditions noted are these: stronger effect = lower value.
Test [13] is described as follows: inhibitors of polyQ protein aggregation (AID 1604). To be noted: polyglutamine-induced protein aggregation inhibition assay; stronger effect = higher value; tested at 2.5 µM.
A short description of test [14]: enhancers of glutamate uptake in motor neurons, MN-1 cell line (AID 1612).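 Note: tested at 1 µM final; 0% = mean of DMSO vehicle wells on each plate; positive means more glutamate uptake than control and negative means less.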 The conditions noted are these: MN-1 motor neuron cells, stronger effect = higher value.
Test [15] is described as follows: reducers of polyQ inclusions in PC12 cells, cell-based, NGF-treated PC12, GFPQ80 (AID 1614).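 Note: lower means fewer inclusions and 0 means no inclusions at all.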 To be noted: PC12 NGF-treated GFP-polyQ80 inclusion reduction.
Test [16] can be described thus: suppressors of polyglutamine aggregation in yeast, 75Q-TubH (AID 1616). The conditions noted are these: S. cerevisiae 75Q-TubH polyglutamine aggregation suppression; stronger effect = higher value.
Test [17] has as its target NAD(+) hydrolase SARM1 (Homo sapiens) (UniProt Q6SZW1). The test is described as follows: SARM1 TIR NADase inhibitors, cell lysate, NAD-Glo luminescence (AID 1508614;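 active = compound whose remaining NAD level is above about 45 nM, limit read from the data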;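 note: higher remaining NAD means stronger inhibition of SARM1 NADase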). To be noted: SAM-TIR HEK293T lysate NADase, at 1 µM, stronger effect = higher value.
Test [18] is described as follows: liver-stage malaria parasite growth inhibition, primary screen, cell-based, HepG2, luciferase luminescence, HepG2 viability (AID 624349; in the data active = parasite load remaining mostly below about 12%, no sharp cut-off; inactive = mostly above about 10%;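 note: 100% = mean of DMSO negative control wells on the same plate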). To be noted: P. berghei liver stage in HepG2, luciferase luminescence, concentration not given here; parasite load remaining: stronger effect = lower value; viability: measured here: HepG2 viability without parasites.
Where [19] appears, read: measured here: epithelial PC-3E GFP cell survival.
Setting [20] is: measured here: mesenchymal TEM4-18 mCherry cell survival.
The mark [21] stands for this setting: stronger effect = lower value, cell number ratio, induced over uninduced.
[22] abbreviates: measured here: relative caspase fold change +Dox/-Dox.
The mark [23] stands for this setting: measured here: total cells with miR-34 induction, stronger effect = lower value.
[24] abbreviates: measured here: total cells without miR-34 induction.

Each structure is given as a SMILES string. Where “and” joins values, the source holds several entries; their conditions need not be identical. Equal values may be shown once. For some of these results: Measured potencies and affinities stand elsewhere. Calls of active or inactive are those of the source.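 Rule for the calls, unless noted: active = compounds killing one labelled cell type while sparing the other, by normalised counts and ratio limits, not self-fluorescent; inactive = the rest.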

Sequence of Mitogen-activated protein kinase 7 (Homo sapiens) (Q13164 whole entry, looked up, the tested form may be a part): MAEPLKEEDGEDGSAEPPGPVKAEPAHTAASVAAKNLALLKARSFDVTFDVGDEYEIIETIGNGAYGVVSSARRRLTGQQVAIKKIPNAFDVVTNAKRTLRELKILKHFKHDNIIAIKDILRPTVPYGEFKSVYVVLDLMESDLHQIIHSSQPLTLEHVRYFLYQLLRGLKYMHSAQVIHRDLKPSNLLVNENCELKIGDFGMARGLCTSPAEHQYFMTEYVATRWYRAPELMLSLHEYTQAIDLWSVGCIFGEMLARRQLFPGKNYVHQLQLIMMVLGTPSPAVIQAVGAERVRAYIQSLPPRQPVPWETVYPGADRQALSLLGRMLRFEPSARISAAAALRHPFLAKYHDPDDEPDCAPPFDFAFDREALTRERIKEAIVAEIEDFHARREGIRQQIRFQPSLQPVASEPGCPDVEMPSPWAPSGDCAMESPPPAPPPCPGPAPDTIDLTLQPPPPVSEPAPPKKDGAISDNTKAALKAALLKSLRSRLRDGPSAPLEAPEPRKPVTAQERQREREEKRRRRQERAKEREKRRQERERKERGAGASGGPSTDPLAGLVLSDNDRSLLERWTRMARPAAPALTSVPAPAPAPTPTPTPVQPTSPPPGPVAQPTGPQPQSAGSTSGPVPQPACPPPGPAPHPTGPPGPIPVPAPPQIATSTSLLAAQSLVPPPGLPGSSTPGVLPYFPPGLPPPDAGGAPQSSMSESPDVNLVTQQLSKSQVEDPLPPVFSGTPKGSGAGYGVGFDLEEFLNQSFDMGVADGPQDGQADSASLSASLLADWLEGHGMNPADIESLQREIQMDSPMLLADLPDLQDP
Sequence of NAD(+) hydrolase SARM1 (Homo sapiens) (Q6SZW1 whole entry, looked up): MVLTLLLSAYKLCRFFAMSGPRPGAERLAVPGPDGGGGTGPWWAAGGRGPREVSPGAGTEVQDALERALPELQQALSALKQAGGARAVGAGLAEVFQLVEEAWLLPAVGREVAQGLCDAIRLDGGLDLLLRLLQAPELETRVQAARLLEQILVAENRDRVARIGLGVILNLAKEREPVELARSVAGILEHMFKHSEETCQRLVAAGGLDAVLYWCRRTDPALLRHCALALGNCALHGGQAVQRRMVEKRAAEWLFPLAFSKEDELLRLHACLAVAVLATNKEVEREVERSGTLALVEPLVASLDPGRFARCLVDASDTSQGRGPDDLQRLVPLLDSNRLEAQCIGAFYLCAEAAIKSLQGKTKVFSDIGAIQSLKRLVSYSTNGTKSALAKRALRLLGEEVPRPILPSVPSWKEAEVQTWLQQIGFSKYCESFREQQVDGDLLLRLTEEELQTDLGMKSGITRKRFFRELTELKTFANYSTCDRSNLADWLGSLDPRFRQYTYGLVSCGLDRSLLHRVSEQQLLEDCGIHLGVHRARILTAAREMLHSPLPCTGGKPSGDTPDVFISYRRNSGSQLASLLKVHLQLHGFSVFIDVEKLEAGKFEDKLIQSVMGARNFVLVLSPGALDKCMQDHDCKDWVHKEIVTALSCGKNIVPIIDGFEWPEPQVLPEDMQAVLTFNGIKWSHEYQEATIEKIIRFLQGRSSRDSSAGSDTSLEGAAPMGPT
Sequence of 6-phosphogluconate dehydrogenase, decarboxylating (Homo sapiens) (P52209 whole entry, looked up): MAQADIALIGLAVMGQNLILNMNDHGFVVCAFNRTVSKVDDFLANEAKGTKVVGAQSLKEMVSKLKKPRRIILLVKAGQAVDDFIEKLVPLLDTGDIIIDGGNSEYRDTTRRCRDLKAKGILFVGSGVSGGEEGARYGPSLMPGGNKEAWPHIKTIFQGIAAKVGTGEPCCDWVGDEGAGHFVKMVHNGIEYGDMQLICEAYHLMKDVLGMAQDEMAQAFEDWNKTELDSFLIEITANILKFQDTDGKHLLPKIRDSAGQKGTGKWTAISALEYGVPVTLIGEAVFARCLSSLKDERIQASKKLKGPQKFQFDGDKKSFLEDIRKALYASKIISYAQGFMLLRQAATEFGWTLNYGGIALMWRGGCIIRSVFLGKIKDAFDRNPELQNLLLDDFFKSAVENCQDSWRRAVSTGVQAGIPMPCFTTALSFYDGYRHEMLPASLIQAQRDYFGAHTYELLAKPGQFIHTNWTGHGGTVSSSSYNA

As to `O=C1OC(=O)C2C3CCC(O3)C12` (stereo unspecified), the period change in test [1] is -0.06 h (inactive). For the same molecule, the inhibition in test [2] is -2% (inactive); in test [3], 14.8% (inactive). Also, in [4], the red/green cell ratio (normalised) is 0.77 (inactive). Moreover, the normalised cell number in test [4] (setting [19]) came to 1.38; in test [4] (setting [20]) it was 1.06. For the same molecule, the fold change in test [5] (setting [21]) is 1.08 (inactive); in test [5] (setting [22]) it was 0.974. Besides, the cell count is 8750 in test [5] (setting [23]) and 8080 in [5] (setting [24]). Further, in test [6], the molecule was classed as inactive. Moreover, in test [7], the luciferase signal is 52 AU (inactive). Also, the z-score in [8] is -0.385 (inactive).
As for `CN1CC(=O)N=C1N`, the inhibition is -27.2% in [9] and 10.8% (inactive) in [3]. Besides, the score in [10] came to 1.33. In test [11], this molecule displayed a rescue above control of -3.62. In test [12], the cytochrome c release ratio was 0.51. For the same molecule, in test [13], the inhibition of aggregation worked out at 97.4%. Moreover, the glutamate uptake change in test [14] came to 32%. Further, the inclusion score in test [15] stood at 2. The molecule also yielded an aggregation suppression score in [16] of 1.7. Also, in test [4], the red/green cell ratio (normalised) was 1.04 (inactive). For the same molecule, the normalised cell number in [4] (setting [19]) stood at 0.96; in test [4] (setting [20]) it was 1. For the same molecule, in test [17], the remaining NAD is 10 nM (inactive). For the same molecule, in test [7], the luciferase signal is 68 AU (inactive).
As to `CC(=C(CCOP(=O)(O)O)SC(=O)c1ccccc1)N(C=O)Cc1cnc(C)nc1N`, the results for the inhibition in [9] and in test [3] were 9.82% and -10.8% (inactive), respectively. Moreover, in [10], the score came to 1.37. Also, the rescue above control in [11] stood at 3.18. Besides, the cytochrome c release ratio in [12] amounted to 0.86. Besides, the inhibition of aggregation in test [13] was 39.4%. The glutamate uptake change in test [14] was 18.4%. Further, the inclusion score in test [15] came to 2. In test [16], this molecule gave an aggregation suppression score of 0.998. In [4], the red/green cell ratio (normalised) was 0.95 (inactive). In addition, the normalised cell number in test [4] (setting [19]) was determined as 1.05; in test [4] (setting [20]) it was 1. Also, the remaining NAD in test [17] is 10 nM (inactive).
As for `COc1ccc2cc([C@H](C)CO)ccc2c1`, in test [18], the parasite load remaining was 184% (inactive) and 65% (inactive). Moreover, the viability in test [18] is 85.1% and 144%. The inhibition in test [3] was 2.43% (inactive). In addition, the red/green cell ratio (normalised) in test [4] is 1.04 (inactive). Moreover, the normalised cell number came out at 1.15 in test [4] (setting [19]) and 1.2 in test [4] (setting [20]). Moreover, the fold change is 0.861 (inactive) in test [5] (setting [21]) and 3.55 in [5] (setting [22]). The results for the cell count in test [5] (setting [23]) and in [5] (setting [24]) were 11000 and 12800, respectively. Further, the remaining NAD in test [17] is 10 nM (inactive). In addition, the luciferase signal in test [7] was 32 AU (inactive).
Take `O=C(O)CN(CCN(CC(=O)O)CC(=O)O)CC(=O)O`: the inhibition is 13.2% in test [9] and 8.13% (inactive) in [3]. In test [10], the score is 1.69. Besides, in test [11], the rescue above control was -6.51. For the same molecule, in test [12], the cytochrome c release ratio was 0.54. The same molecule registered an inhibition of aggregation in test [13] of 72.4%. For the same molecule, the glutamate uptake change in test [14] was -23.4%. Also, in test [15], the inclusion score stood at 1.5. This molecule also showed an aggregation suppression score in [16] of 1.43. In addition, the parasite load remaining in test [18] is 74.6% (inactive) and 69.8% (inactive). Moreover, in test [18], the viability was 73.4% and 97.7%. In addition, in test [4], the red/green cell ratio (normalised) is 1.05 (inactive) and 0.92 (inactive). Besides, the normalised cell number in [4] (setting [19]) was 1.05 and 1.23; in test [4] (setting [20]) it was 1.11 and 1.13. Besides, the fold change in test [5] (setting [21]) was 0.899 (inactive); in test [5] (setting [22]), 3.42. In addition, the cell count in test [5] (setting [23]) amounted to 11600; in test [5] (setting [24]) it was 12900. In addition, the remaining NAD in [17] is 10 nM (inactive).
In the case of `CCCCCCCCCCCCCCCC(=O)OC/C=C(C)/C=C/C=C(C)/C=C/C1=C(C)CCCC1(C)C`, the inhibition in [9] was -19.1%; in test [3], 1.58% (inactive). The same molecule displayed a score in [10] of 1.38. Besides, the rescue above control in [11] turned out to be 3.93. Also, the cytochrome c release ratio in [12] was 1.03. This molecule also yielded an inhibition of aggregation in [13] of 46%. Besides, the glutamate uptake change in test [14] worked out at 4.94%. For the same molecule, the inclusion score in test [15] worked out at 2. This molecule yielded an aggregation suppression score in [16] of 0.6. Besides, the parasite load remaining in [18] was 174% (inactive) and 50.5% (inactive). The viability in test [18] was 86.2% and 95%. In [4], the red/green cell ratio (normalised) is 1.41 (inactive). The normalised cell number in test [4] (setting [19]) was found to be 0.95; in test [4] (setting [20]), 1.34. Moreover, the fold change was 0.809 (inactive) in test [5] (setting [21]) and 0.861 in [5] (setting [22]). The cell count in test [5] (setting [23]) came out at 9920; in [5] (setting [24]), 12300. Moreover, in [17], the remaining NAD was 10 nM (inactive). Moreover, the luciferase signal in test [7] is 624 AU (active).

As usually defined, the inhibition is the relative decrease from the control value, in per cent. Usually viability stands for a read-out of living cells in per cent, often relative to untreated cells.

Source of the values: PubChem BioAssay.
